An excerpt weighted towards active compounds, which were near 2.2% of everything screened.
HSP90 inh: HSP90 refolding inhibition in rabbit reticulocyte lysate | luciferase refolding luminescence, 3 h | inhibition, % at 5.6 µM | hit rate 0.91% among 290,000 | AID 1789;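 active means inhibition above the screen-wide mean plus 3 SD, computed separately per campaign, cut at about 16% in these data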;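 further: 0% = DMSO wells and 100% = 60 µM geldanamycin wells; inhibitors lower the luminescence because luciferase stays unfolded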
TWEAK-Fn14 inh: TWEAK-Fn14 signaling inhibition; TWEAK-stimulated Fn14 reporter cells, luciferase luminescence, 8 h; AID 1159606; hit rate 2% among 360,000; inhibition, % at 10 µM; in the data active means inhibition above about 50%
LGR2 inh: Drosophila LGR2 receptor signaling inhibition; HEK293 LGR2, CRE-luciferase, bursicon-stimulated, 4 h; inhibition, % at 9.99 µM; hit rate 0.35% among 380,000; AID 720647;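 active means drop in luminescence signal, shown as inhibition above about 50% in the replicate tests, limit read from the data, passing the limit was not always enough; inconclusive means probably only some replicates passing the limit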;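 further: agonist challenge used bursicon conditioned medium at about half maximal strength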
TROY NFkB inh: blocks TROY-dependent signaling in reporter cells; AID 1347056; hit rate 0.98% among 360,000; inhibition, % at 10 µM; Q293 LMP1-TROYcd NF-kB luciferase reporter, 4 h;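 active means compounds whose plate-normalised and pattern-corrected inhibition of the luciferase reporter signal at the single screening dose is 50% or more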
* = called active by the depositor; ? = inconclusive; . = not tested or not shown; ! = not confirmed by another sample.

SMILES	HSP90 inh	TWEAK-Fn14 inh	LGR2 inh	TROY NFkB inh
CC(=O)c1c(N2CCCC2)[nH]c(-c2ccccc2)nc1=S	-1	0	21	3
COc1ccc(Nc2oc(COc3cccc(C)c3)nc2C#N)cc1	1	68*	.	-64
C[C@H](CO)N1C[C@H](C)[C@H](CN(C)Cc2ccccc2)Oc2ccc(NC(=O)c3ccncc3)cc2C1=O	.	.	11	.
Cc1onc(-c2ccccc2)c1C(=O)OCC(=O)Nc1ccc(OC(F)(F)F)cc1	.	15	24	52*
CC(C)NC(=O)N(C)C[C@@H]1Oc2c(NC(=O)C3CCOCC3)cccc2C(=O)N([C@H](C)CO)C[C@H]1C	.	.	-8	.
C[C@H]1CN([C@@H](C)CO)C(=O)c2cc(NS(=O)(=O)c3ccc(F)cc3)ccc2O[C@@H]1CN(C)Cc1ccc(C(=O)O)cc1	.	.	-10	.
Cc1cc(/C=C2/NC(=O)N(Cc3ccccc3F)C2=O)c(C)n1C(C)C	-2	32	10	16
C[C@@H]1CN([C@@H](C)CO)C(=O)c2cc(NC(=O)CCN3CCOCC3)ccc2O[C@H]1CN(C)C(=O)Nc1cccc2ccccc12	.	.	14	.
O=C(NCCCNC(=O)c1ccco1)c1ccc(Cl)cc1	5	70*	13	61*
Cc1onc(-c2ccc3c(c2)OCO3)c1-c1ccc2[nH]ccc2c1	-3	62*	-22	21
COc1nc(Nc2nc3ccccc3c(=O)[nH]2)nc2ccc(C)cc12	4	55*	52*	2
CC(C)(C)c1ccc(OCCOc2ccc(C(C)(C)C)cc2NC=O)c(NC=O)c1	-2	26	7	51*
N#Cc1ccccc1NC(=O)CSc1nnc(-c2ccccc2)n1-c1ccccc1	1	13	.	-14
C[C@@H]1CN([C@H](C)CO)C(=O)c2cccc(NC(=O)c3ccc(-c4nccs4)cc3)c2O[C@@H]1CN(C)C(=O)Nc1ccc(F)cc1	.	.	8	.
COCc1ccc(O)c2ncccc12	9	79*	.	.
Cc1ccc2c(Cl)c(C(=O)Nc3cccnc3)sc2c1	-2	58*	-5	-20
CC=Cc1ccc2n(c1=O)C[C@@H]1[C@@H](CO)[C@H](C(=O)NCCc3ccncc3)N(Cc3cncnc3)[C@H]21 (mixture of isomers)	.	.	-27	.
O=C(Nc1cccc(C(F)(F)F)c1)Nc1nnc([C@@H]2C[C@H](O)[C@@H](CO)O2)s1	.	55*	.	7
C[C@H](CO)N1C[C@H](C)[C@@H](CN(C)Cc2ccc(C(F)(F)F)cc2)OCc2cn(nn2)CCCC1=O	.	.	13	.
COc1cccc(-c2ccc3ncnc(NCc4cccs4)c3c2)c1	.	69*	11	44
C[C@@H]1CCCCO[C@@H](CN(C)C(=O)Nc2ccccc2)[C@H](C)CN([C@@H](C)CO)C(=O)c2cc(NC(=O)Nc3ccc(F)cc3)ccc2O1	.	.	-12	.
C(=N\Nc1nncc2ccccc12)/c1ccccn1	29*	74*	?	-19
Cc1cccc(CS(=O)(=O)c2ncc(Cl)c(C(=O)NCc3ccc4c(c3)OCO4)n2)c1	1	89*	5	69*
N=P(N1CCOCC1)(N1CCOCC1)C12CC3CC(CC(C3)C1)C2	0	81*	.	.
COC(=O)c1cc(OC)c(OC)cc1NCC(=O)Nc1ccc(C)cc1	6	-1	50*	22
SMILES	HSP90 inh	TWEAK-Fn14 inh	LGR2 inh	TROY NFkB inh
CN(C)C(=O)C[C@@H]1CC[C@H]2[C@@H](COc3ccc(NC(=O)c4ccc(F)c(F)c4)cc3C(=O)N2C)O1	.	.	-13	.
COc1ccc(C2NC(=O)NC3=C2CCc2ccccc23)cc1 (stereo not drawn)	3	7	.	-1
Oc1ccc(CNc2ccccc2)c2cccnc12	-5	21	.	8
C[C@H](CO)N1C[C@H](C)[C@H](CN(C)C(=O)Nc2ccc(F)cc2)OCCCC[C@H](C)Oc2ccc(NC(=O)NC3CCCCC3)cc2C1=O	.	.	72*	.
O=C(C1CC1)N1C[C@@H]2N[C@H](C1)C2c1ccc(-c2cccc(F)c2)cc1 (stereo partly drawn)	.	.	61*!	.
CC1CCc2c(sc(NC(=O)CSc3nc(N)cc(=O)[nH]3)c2C(N)=O)C1 (stereo not drawn)	.	67*	-6	53*
CC1=CC2=NC(=O)/C(=C\c3cccn3CCOc3cccc(C)c3)C(=N)N2O1	-1	7	11	-5
Cn1c(C(=O)N2CCN(c3ccc(Cl)cc3)CC2)cc2c(=O)[nH]c3ccccc3c21	-1	2	.	5
COc1ccc(N(C)C(=O)Nc2ccc3c(c2)nnn3C)cc1	3	9	11	-4
Cc1ccc2nsnc2c1NS(=O)(=O)c1c(C)ccc2nsnc12	1	-4	.	-7
COCC(=O)Nc1ccc2c(c1)C(=O)N(C)C[C@@H](OC)[C@@H](C)CN(C)[C@@H](C)CO2	.	.	-4	.
COc1ccccc1N1CCN(C(=S)Nc2ccc(F)cc2)CC1	13	37	6	53*
COc1cccc(NC(=O)N(C)C[C@@H]2OCc3ccccc3-c3c(n(C)c4ccccc34)C(=O)N([C@@H](C)CO)C[C@@H]2C)c1	.	.	-20	.
Cc1cccc(/C=N/NC(=O)c2ccccc2OCc2cccc(Br)c2)n1	6	77*	9	20
COc1ccc2nc3n(c(=O)c2c1)-c1ncccc1C(=O)NC3CC(C)C (stereo not drawn)	.	76*	11	2
CCc1ccc(-c2nc(CSCC(=O)NCCCN3CCCC3=O)c(C)o2)cc1	5	84*	.	21
OC1CCC(Nc2ccn3nc(-c4cccc(Cl)c4)cc3n2)CC1 (stereo not drawn)	.	7	-87	-7
O=C1CC(C(=O)N2CCCc3ccccc32)CN1c1ccc(F)cc1 (stereo not drawn)	-1	61*	0	49
CCOC(=O)Cc1ccc(Nc2nc(NCc3ccccc3)nc3ccsc23)cc1	.	93*	-4	57*
Cc1cccc(C)c1NC(=O)CCCSc1nc2ccccc2s1	0	-25	-7	2
CCC(CC)C(=O)Nc1ccc(Sc2ccc([N+](=O)[O-])cc2)cc1	-1	41	13	55*
O=C(OCc1cc2ccccc2[nH]c1=O)C1CCCCC1	-2	-5	.	-13
COc1cc(OC)cc(-c2nnc(Nc3nc4c(F)cccc4s3)o2)c1	5	0	.	-2
O=C(C[C@H]1C=C[C@H](NC(=O)C2CC2)[C@@H](CO)O1)Nc1nccs1	.	.	7	.
CN(C)S(=O)(=O)c1cccc(NC(=O)c2cccc(S(=O)(=O)N3CCc4ccccc43)c2)c1	.	60*	21	35
CCc1[nH]nc(C(=O)NC2CCCc3c2cnn3-c2cc(C)cc(C)c2)c1C (stereo not drawn)	3	-20	-17	58*
C/C(=C\c1ccc(N)cc1)c1nc2ccccc2[nH]1	0	-8	-120	-35
CCCc1nc(SCC(=O)N2CCC(Cc3ccccc3)CC2)c2c(=O)n(C)c(=O)n(C)c2n1	1	61*	17*	83*

Source: PubChem (several laboratories)
